{
  "source": "PubChem BioAssay (EPA / NIEHS)",
  "key": {"[1]": {"biological_target": "sheep Cyclooxygenase-2 (Cox2), PTGS2 (gene 443460) (UniProt P79208)", "sequence (P79208 whole entry, looked up)": "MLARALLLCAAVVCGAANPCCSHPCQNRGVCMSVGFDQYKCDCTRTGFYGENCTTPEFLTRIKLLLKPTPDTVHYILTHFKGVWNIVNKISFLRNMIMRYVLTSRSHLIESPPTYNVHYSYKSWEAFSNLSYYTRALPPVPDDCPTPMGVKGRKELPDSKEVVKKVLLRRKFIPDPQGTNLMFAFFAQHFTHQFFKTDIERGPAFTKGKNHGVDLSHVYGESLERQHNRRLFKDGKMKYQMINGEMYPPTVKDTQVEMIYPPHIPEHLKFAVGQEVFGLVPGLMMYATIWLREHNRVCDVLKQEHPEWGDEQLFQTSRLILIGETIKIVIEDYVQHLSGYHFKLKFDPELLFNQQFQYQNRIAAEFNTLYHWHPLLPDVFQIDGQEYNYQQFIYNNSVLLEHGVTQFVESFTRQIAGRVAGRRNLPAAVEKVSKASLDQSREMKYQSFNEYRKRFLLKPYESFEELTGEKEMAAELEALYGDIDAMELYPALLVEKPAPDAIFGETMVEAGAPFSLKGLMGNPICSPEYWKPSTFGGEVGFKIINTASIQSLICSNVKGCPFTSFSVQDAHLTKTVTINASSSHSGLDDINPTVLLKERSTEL", "assay": "NVS_ENZ_oCOX2: NovaScreen (NVS) Enzymatic Assay for sheep Cyclooxygenase-2 (Cox2) (AID 2283231)", "protocol": "NVS_ENZ_oCOX2 is a biochemical, single-readout assay that uses extracted gene-proteins from Ovine placenta in a tissue-based cell-free assay. Measurements were taken 0.66 hour after chemical dosing in a 96-well plate.NVS_ENZ_oCOX2 is one of one assay component(s) measured or calculated from the NVS_ENZ_oCOX2 assay. It is designed to make measurements of enzyme activity, a form of enzyme reporter, as detected with absorbance signals by Colorimetric technology.Data from the assay component NVS_ENZ_oCOX2 was analyzed into 1 assay endpoint. This assay endpoint, NVS_ENZ_oCOX2, was analyzed in the positive analysis fitting direction relative to DMSO as the negative control and baseline of activity. Using a type of enzyme reporter, loss-of-signal activity can be used to understand changes in the enzymatic activity as they relate to the gene PTGS2. Furthermore, this assay endpoint can be referred to as a primary readout, because this assay has produced multiple assay endpoints where this one serves a enzymatic activity function. To generalize the intended target to other relatable targets, this assay endpoint is annotated to the oxidoreductase intended target family, where the subfamily is cyclooxygenase.\n(§1) Binding assays used specific radioligands (tritiated, iodinated) with non-radioactive competitive displacement ligands in agonist or antagonist protocols (as indicated) and various reference compounds and inhibitors to titrate specific binding to receptors and transporters. Most enzyme assays (CYPs, kinases, phosphatases, proteases, HDACs) used recombinant protein and specific substrates (fluorescence mostly, some colorimetric and radioactive) and inhibitors, followed by a biochemical separation of substrate and product. All assays for the biochemical HTS were initially run in duplicate at a single concentration (10 uM for CYP450 assays and 25 uM for all others). Assay-chemical combinations meeting a pre-defined threshold (e.g., 30% inhibition and other criteria defined below) were then run in singleton concentration-response format with maximum concentration of 20 uM for CYPs and 50 uM for all others. Each assay was run with positive and negative controls, and concurrent controls on every plate. The follow-up (secondary) screen tested active chemical-pairs in concentration series, as well as a few additional assays not tested in the primary screen, some selected negative inactives, and several cases re-run in the concentration series for confirmatory purposes."}, "[2]": {"biological_target": "rat Catechol-O-Methyl Transferase (COMT), Comt (gene 24267) (UniProt P22734)", "sequence (P22734 whole entry, looked up)": "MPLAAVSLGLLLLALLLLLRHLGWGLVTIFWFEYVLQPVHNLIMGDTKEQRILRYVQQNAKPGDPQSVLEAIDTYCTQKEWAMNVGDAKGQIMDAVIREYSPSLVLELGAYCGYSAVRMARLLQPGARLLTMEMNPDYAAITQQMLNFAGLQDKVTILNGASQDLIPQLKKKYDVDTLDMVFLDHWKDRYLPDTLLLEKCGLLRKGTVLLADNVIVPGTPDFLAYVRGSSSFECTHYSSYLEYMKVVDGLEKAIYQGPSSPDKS", "assay": "NVS_ENZ_rCOMT: NovaScreen (NVS) Enzymatic Assay for rat Catechol-O-Methyl Transferase (COMT) (AID 2283235)", "procedure,_shortened": "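Cell-free enzyme activity with protein extracted from rat dorsal striatum, measured by HPLC with absorbance detection. Compounds screened at 25 uM in duplicate; actives then run in concentration-response up to 50 uM, loss of signal versus DMSO.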"}, "[3]": {"biological_target": "rat Monoamine Oxidase, MAO-B, Central (MAOBC), Maob (gene 25750) (UniProt P19643)", "sequence (P19643 whole entry, looked up)": "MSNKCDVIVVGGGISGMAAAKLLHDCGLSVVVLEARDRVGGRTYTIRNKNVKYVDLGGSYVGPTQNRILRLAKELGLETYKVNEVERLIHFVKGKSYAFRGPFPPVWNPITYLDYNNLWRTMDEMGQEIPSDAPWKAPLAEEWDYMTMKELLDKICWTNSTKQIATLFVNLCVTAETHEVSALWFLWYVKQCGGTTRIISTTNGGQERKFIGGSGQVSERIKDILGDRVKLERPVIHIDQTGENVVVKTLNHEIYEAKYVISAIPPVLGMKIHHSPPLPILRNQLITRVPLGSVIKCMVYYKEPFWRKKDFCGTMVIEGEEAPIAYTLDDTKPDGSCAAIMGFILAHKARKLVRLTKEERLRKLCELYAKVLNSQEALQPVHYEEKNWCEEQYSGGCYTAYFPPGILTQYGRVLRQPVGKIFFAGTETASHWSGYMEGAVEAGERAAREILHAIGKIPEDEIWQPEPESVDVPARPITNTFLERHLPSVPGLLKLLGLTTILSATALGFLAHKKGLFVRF", "assay": "NVS_ENZ_rMAOBC: NovaScreen (NVS) Enzymatic Assay for rat Monoamine Oxidase, MAO-B, Central (MAOBC) (AID 2283238)", "protocol": "NVS_ENZ_rMAOBC is a biochemical, single-readout assay that uses extracted gene-proteins from Rat brain in a tissue-based cell-free assay. Measurements were taken 1.17 hours after chemical dosing in a 96-well plate.NVS_ENZ_rMAOBC is one of one assay component(s) measured or calculated from the NVS_ENZ_rMAOBC assay. It is designed to make measurements of enzyme activity, a form of enzyme reporter, as detected with scintillation counting signals by Lysate-based radiodetection technology.Data from the assay component NVS_ENZ_rMAOBC was analyzed into 1 assay endpoint. This assay endpoint, NVS_ENZ_rMAOBC, was analyzed in the positive analysis fitting direction relative to DMSO as the negative control and baseline of activity. Using a type of enzyme reporter, loss-of-signal activity can be used to understand changes in the enzymatic activity as they relate to the gene Maob. Furthermore, this assay endpoint can be referred to as a primary readout, because this assay has produced multiple assay endpoints where this one serves a enzymatic activity function. To generalize the intended target to other relatable targets, this assay endpoint is annotated to the oxidoreductase intended target family, where the subfamily is monoamine oxidase.\nas §1"}, "[4]": {"biological_target": "sheep Cyclooxygenase-1 (Cox1), PTGS1 (gene 443551) (UniProt P05979)", "sequence (P05979 whole entry, looked up)": "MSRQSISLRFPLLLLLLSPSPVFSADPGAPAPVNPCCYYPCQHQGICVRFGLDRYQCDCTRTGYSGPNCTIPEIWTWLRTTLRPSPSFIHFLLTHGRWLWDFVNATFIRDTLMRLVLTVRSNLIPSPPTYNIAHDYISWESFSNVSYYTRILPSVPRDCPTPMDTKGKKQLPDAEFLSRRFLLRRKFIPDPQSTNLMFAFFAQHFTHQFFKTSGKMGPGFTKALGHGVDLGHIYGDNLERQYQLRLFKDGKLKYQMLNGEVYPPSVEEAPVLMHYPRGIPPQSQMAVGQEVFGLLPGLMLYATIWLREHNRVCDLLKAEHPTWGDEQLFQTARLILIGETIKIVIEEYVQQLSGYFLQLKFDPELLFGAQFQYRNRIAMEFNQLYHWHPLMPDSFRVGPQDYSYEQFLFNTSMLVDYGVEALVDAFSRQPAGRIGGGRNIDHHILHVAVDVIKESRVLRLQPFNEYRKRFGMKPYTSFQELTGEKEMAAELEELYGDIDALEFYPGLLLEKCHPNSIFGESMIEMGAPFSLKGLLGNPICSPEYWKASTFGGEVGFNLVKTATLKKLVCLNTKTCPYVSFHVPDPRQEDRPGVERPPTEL", "assay": "NVS_ENZ_oCOX1: NovaScreen (NVS) Enzymatic Assay for sheep Cyclooxygenase-1 (Cox1) (AID 2283239)", "procedure,_shortened": "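Tested in duplicate at 25 uM, then in concentration series if active, against seminal vesicle extract from sheep. Enzyme activity was measured colorimetrically at 0.66 hour and normalised to DMSO.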"}, "[5]": {"tested_on": "rat Monoamine Oxidase, MAO-A, Peripheral (MAOAP), gene 29253", "assay": "NVS_ENZ_rMAOAP: NovaScreen (NVS) Enzymatic Assay for rat Monoamine Oxidase, MAO-A, Peripheral (MAOAP) (AID 2283237)", "procedure,_shortened": "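Rat liver mitochondrial membranes served as the MAO-A source, with enzyme activity measured by radiometric scintillation counting 1.17 hours after dosing. Loss of signal was fitted against DMSO; primary screen used 25 uM in duplicate, follow-up used concentration series.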"}, "[6]": {"biological_target": "rat Constitutive Nitric Oxide Synthase (CNOS), Nos1 (gene 24598) (UniProt P29476)", "sequence (P29476 whole entry, looked up)": "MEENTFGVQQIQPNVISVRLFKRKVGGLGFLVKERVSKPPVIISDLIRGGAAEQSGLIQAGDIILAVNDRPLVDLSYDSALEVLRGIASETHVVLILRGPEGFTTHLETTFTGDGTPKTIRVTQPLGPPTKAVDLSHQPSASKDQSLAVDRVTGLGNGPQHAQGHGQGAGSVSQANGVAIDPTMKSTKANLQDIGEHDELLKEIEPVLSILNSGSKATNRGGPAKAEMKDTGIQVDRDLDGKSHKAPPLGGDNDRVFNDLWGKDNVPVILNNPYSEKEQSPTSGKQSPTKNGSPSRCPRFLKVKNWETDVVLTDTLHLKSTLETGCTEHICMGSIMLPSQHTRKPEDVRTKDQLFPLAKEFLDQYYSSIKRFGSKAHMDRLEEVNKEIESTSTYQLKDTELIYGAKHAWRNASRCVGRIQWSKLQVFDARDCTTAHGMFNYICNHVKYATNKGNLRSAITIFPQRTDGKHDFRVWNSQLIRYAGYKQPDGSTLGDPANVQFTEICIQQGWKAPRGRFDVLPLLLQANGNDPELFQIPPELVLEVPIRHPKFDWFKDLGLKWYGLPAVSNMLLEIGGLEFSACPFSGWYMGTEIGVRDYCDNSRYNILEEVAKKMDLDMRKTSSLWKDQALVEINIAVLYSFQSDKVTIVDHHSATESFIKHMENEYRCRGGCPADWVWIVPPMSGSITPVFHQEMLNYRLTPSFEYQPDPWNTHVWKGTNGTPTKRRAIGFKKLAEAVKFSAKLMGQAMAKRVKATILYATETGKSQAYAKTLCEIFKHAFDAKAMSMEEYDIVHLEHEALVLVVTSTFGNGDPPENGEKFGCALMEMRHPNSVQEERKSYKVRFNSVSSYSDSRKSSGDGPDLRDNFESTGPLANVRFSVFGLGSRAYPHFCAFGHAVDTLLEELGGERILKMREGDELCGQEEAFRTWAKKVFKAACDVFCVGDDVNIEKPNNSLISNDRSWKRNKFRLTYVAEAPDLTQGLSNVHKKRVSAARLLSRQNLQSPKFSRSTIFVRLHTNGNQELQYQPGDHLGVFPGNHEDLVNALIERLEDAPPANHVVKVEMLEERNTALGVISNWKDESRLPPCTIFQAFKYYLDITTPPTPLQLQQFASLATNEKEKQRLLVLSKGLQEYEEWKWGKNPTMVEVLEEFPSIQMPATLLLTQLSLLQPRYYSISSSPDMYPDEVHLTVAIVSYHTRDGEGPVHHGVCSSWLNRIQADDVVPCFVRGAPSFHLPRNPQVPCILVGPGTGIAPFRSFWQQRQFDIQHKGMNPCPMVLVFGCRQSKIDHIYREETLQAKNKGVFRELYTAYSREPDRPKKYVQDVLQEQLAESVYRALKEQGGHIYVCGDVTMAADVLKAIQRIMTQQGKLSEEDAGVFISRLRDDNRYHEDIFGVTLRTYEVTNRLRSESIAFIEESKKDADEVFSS", "assay": "NVS_ENZ_rCNOS: NovaScreen (NVS) Enzymatic Assay for rat Constitutive Nitric Oxide Synthase (CNOS) (AID 2283236)", "procedure,_shortened": "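Enzyme activity in rat brain membrane preparation, read 1 h after dosing by filter-based radiometric scintillation counting. Primary screen in duplicate at 25 uM; actives (e.g., ≥30% inhibition) then run in concentration-response up to 50 uM.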"}, "[7]": {"biological_target": "rat Adenylate Cyclase, Forskolin Stimulated, Adcy5 (gene 64532) (UniProt Q04400)", "assay": "NVS_ENZ_rACFSKBinding: NovaScreen (NVS) Enzymatic Assay for rat Adenylate Cyclase, Forskolin Stimulated (AID 2283232)", "protocol": "NVS_ENZ_rACFSKBinding is a biochemical, single-readout assay that uses extracted gene-proteins from Rat forebrain membranes in a tissue-based cell-free assay. Measurements were taken 1 hour after chemical dosing in a 48-well plate.NVS_ENZ_rACFSKBinding is one of one assay component(s) measured or calculated from the NVS_ENZ_rACFSKBinding assay. It is designed to make measurements of enzyme activity, a form of enzyme reporter, as detected with scintillation counting signals by Filter-based radiodetection technology.Data from the assay component NVS_ENZ_rACFSKBinding was analyzed into 1 assay endpoint. This assay endpoint, NVS_ENZ_rACFSKBinding, was analyzed in the positive analysis fitting direction relative to DMSO as the negative control and baseline of activity. Using a type of enzyme reporter, loss-of-signal activity can be used to understand changes in the enzymatic activity as they relate to the gene Adcy5. Furthermore, this assay endpoint can be referred to as a primary readout, because this assay has produced multiple assay endpoints where this one serves a enzymatic activity function. To generalize the intended target to other relatable targets, this assay endpoint is annotated to the lyase intended target family, where the subfamily is adenylyl cyclase.\nas §1"}, "[8]": {"tested_on": "bovine Angiotensin II Receptor Type 2 (AT2), gene 407157", "assay": "NVS_GPCR_bAT2: NovaScreen (NVS) G Protein-Coupled Receptor Assay for bovine Angiotensin II Receptor Type 2 (AT2) (AID 2283240)", "procedure,_shortened": "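Radioligand displacement on bovine cerebellar membranes, 1 hour incubation, filter-based scintillation counting; loss of signal vs DMSO. Duplicate single-point screen at 25 uM, then concentration-response to 50 uM maximum.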"}, "[9]": {"biological_target": "bovine Dopamine Receptor (DR), Non-selective Binding, DRD1 (gene 281125) (UniProt Q95136)", "sequence (Q95136 whole entry, looked up)": "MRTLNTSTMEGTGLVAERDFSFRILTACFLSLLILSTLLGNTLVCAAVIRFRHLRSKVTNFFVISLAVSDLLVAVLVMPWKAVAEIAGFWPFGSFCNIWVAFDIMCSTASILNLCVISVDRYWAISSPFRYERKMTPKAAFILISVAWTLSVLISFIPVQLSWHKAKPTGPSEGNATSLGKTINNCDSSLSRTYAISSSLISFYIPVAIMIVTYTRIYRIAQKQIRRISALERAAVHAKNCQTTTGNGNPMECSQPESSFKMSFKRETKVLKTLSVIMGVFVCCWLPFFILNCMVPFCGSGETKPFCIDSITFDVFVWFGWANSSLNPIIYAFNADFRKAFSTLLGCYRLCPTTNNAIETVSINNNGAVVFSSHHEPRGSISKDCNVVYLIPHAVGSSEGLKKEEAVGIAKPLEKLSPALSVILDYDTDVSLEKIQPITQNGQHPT", "assay": "NVS_GPCR_bDR_NonSelective: NovaScreen (NVS) G Protein-Coupled Receptor Assay for bovine Dopamine Receptor (DR), Non-selective Binding (AID 2283241)", "procedure,_shortened": "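Bovine striatal membranes; radioligand displacement read by filtration and scintillation counting 1 h after dosing, loss of signal vs DMSO. Screened in duplicate at 25 uM, then concentration-response for hits.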"}, "[10]": {"biological_target": "rat Acetylcholinesterase (AChE), Ache (gene 83817) (UniProt P37136)", "sequence (P37136 whole entry, looked up)": "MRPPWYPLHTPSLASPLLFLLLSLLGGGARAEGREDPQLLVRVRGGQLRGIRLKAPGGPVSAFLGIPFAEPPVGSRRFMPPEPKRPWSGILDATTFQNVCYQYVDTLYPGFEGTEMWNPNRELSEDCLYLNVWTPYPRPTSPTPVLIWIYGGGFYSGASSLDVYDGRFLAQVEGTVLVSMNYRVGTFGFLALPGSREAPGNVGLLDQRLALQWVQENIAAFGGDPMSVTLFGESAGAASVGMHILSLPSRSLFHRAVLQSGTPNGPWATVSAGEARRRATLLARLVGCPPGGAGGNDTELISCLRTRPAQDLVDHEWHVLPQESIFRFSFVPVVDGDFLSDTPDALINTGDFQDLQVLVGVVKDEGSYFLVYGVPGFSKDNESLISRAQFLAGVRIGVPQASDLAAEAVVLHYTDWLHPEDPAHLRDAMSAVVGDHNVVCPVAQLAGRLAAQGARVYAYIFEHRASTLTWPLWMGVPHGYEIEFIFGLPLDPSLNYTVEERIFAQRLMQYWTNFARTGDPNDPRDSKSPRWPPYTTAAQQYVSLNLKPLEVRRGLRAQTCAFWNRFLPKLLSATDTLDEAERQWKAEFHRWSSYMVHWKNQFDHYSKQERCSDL", "assay": "NVS_ENZ_rAChE: NovaScreen (NVS) Enzymatic Assay for rat Acetylcholinesterase (AChE) (AID 2283233)", "protocol": "NVS_ENZ_rAChE is a biochemical, single-readout assay that uses extracted gene-proteins from Rat brain membranes in a tissue-based cell-free assay. Measurements were taken 0.33 hour after chemical dosing in a 96-well plate.NVS_ENZ_rAChE is one of one assay component(s) measured or calculated from the NVS_ENZ_rAChE assay. It is designed to make measurements of enzyme activity, a form of enzyme reporter, as detected with absorbance signals by Colorimetric technology.Data from the assay component NVS_ENZ_rAChE was analyzed into 1 assay endpoint. This assay endpoint, NVS_ENZ_rAChE, was analyzed in the positive analysis fitting direction relative to DMSO as the negative control and baseline of activity. Using a type of enzyme reporter, loss-of-signal activity can be used to understand changes in the enzymatic activity as they relate to the gene Ache. Furthermore, this assay endpoint can be referred to as a primary readout, because this assay has produced multiple assay endpoints where this one serves a enzymatic activity function. To generalize the intended target to other relatable targets, this assay endpoint is annotated to the esterase intended target family, where the subfamily is acetylcholinesterase.\nas §1"}},
  "note": "Inconclusive results are not listed. Activity calls are given as the source filed them. The calls were made as follows: active = hit-call score of the fitted dose curve at least 0.9, where 1 is the maximum; inconclusive = response in the unintended direction; inactive = score below 0.9.",
  "data": [
    {"smiles": "CN(C)[C@@H]1C(=O)C(C(N)=O)=C(O)[C@@]2(O)C(=O)C3=C(O)c4c(O)cccc4[C@@](C)(O)[C@H]3C[C@@H]12", "values": [
      {"measurement": "AC50", "setting": "[1]", "result": "11.4 µM (active)"},
      {"measurement": "AC50", "setting": "[2]", "result": "2.73 µM (active)"},
      {"measurement": "outcome", "setting": "[3]", "result": "inactive"},
      {"measurement": "outcome", "setting": "[4]", "result": "inactive"}
    ]},
    {"smiles": "C1=Cc2cccc3cccc1c23", "values": [
      {"measurement": "AC50", "setting": "[4]", "result": "15.7 µM (active)"}
    ]},
    {"smiles": "CCOc1cccc(C2(N3CCN(c4ccccc4)CC3)CCC(C)CC2)c1", "note": "(stereo unspecified)", "values": [
      {"measurement": "AC50", "setting": "[5]", "result": "13.7 µM (active)"}
    ]},
    {"smiles": "Clc1ccccc1Cl", "values": [
      {"measurement": "outcome", "setting": "[4]", "result": "inactive"}
    ]},
    {"smiles": "C=CCc1ccc2c(c1)OCO2", "values": [
      {"measurement": "outcome", "setting": "[6]", "result": "inactive"}
    ]},
    {"smiles": "ClCCOCCCl", "values": [
      {"measurement": "outcome", "setting": "[4]", "result": "inactive"}
    ]},
    {"smiles": "Cc1cc(N=Nc2ccccc2C)ccc1N", "values": [
      {"measurement": "AC50", "setting": "[2]", "result": "0.643 µM (active)"},
      {"measurement": "AC50", "setting": "[3]", "result": "25 µM (active)"},
      {"measurement": "AC50", "setting": "[4]", "result": "11.8 µM (active)"}
    ]},
    {"smiles": "CCC[CH2][Sn]([Cl])([CH2]CCC)[CH2]CCC", "values": [
      {"measurement": "AC50", "setting": "[7]", "result": "41 µM (active)"},
      {"measurement": "AC50", "setting": "[8]", "result": "18.2 µM (active)"},
      {"measurement": "AC50", "setting": "[9]", "result": "9.14 µM (active)"}
    ]},
    {"smiles": "CC(C)(C)OOC(C)(C)CCC(C)(C)OOC(C)(C)C", "values": [
      {"measurement": "outcome", "setting": "[5]", "result": "inactive"}
    ]},
    {"smiles": "c1ccc2c(c1)-c1cccc3cccc-2c13", "values": [
      {"measurement": "outcome", "setting": "[4]", "result": "inactive"}
    ]},
    {"smiles": "Cc1ccc(N)c(N)c1", "values": [
      {"measurement": "AC50", "setting": "[4]", "result": "42 µM (active)"}
    ]},
    {"smiles": "CN(C)c1ccccc1", "values": [
      {"measurement": "outcome", "setting": "[1]", "result": "inactive"}
    ]},
    {"smiles": "CCCCCCCCCCCCCN1CC(C)OC(C)C1", "note": "(stereo unspecified)", "values": [
      {"measurement": "AC50", "setting": "[2]", "result": "20.8 µM (active)"}
    ]},
    {"smiles": "Cc1cccc(N)c1N", "values": [
      {"measurement": "outcome", "setting": "[10]", "result": "inactive"},
      {"measurement": "outcome", "setting": "[4]", "result": "inactive"}
    ]},
    {"smiles": "CC(O)CCO", "note": "(stereo unspecified)", "values": [
      {"measurement": "outcome", "setting": "[1]", "result": "inactive"}
    ]},
    {"smiles": "[Cl-].[Cl-].[Hg+2]", "values": [
      {"measurement": "AC50", "setting": "[5]", "result": "3.19 µM (active)"},
      {"measurement": "AC50", "setting": "[4]", "result": "2.97 µM (active)"},
      {"measurement": "AC50", "setting": "[9]", "result": "11.6 µM (active)"}
    ]},
    {"smiles": "Nc1ccc(N=Nc2ccccc2)cc1", "values": [
      {"measurement": "AC50", "setting": "[5]", "result": "18.3 µM (active)"},
      {"measurement": "AC50", "setting": "[3]", "result": "25 µM (active)"},
      {"measurement": "AC50", "setting": "[4]", "result": "4.49 µM (active)"}
    ]},
    {"smiles": "c1ccc(NNc2ccccc2)cc1", "values": [
      {"measurement": "AC50", "setting": "[4]", "result": "2.46 µM (active)"}
    ]},
    {"smiles": "Nc1ccc([N+](=O)[O-])cc1", "values": [
      {"measurement": "AC50", "setting": "[5]", "result": "16.7 µM (active)"}
    ]}
  ]
}
